Only some compounds are listed: those with a hit (about 11% of all), similar ones and a draw of the others.
Tau fluor cs: counter-screen for tau fibril formation inhibitors; tau K18 P301L Alexa594 fluorescence, heparin fibrillization; Potency, µM (doses to about 57.7 µM), for the others: at the top dose activity change, negative = decrease; actives 0.93% (n = 280,000); AID 1463; note: potency is the fitted concentration of half-maximal effect; nearly all actives have a fitted effect of over 55% in size
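Human tau K18 P301L (15 uM unlabeled, 0.24 uM Alexa 594-labeled) in 100 mM sodium acetate pH 7 with 20 uM heparin, 6 hr at 37 C. ThT 30 uM added, 1 hr ambient; Alexa 594 FP and total fluorescence read at 555/632 nm.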
Tau fibril ThT: blocks human tau fibril formation measured by thioflavin T; recombinant tau K18 P301L, heparin-induced fibrillization, ThT fluorescence; Potency, µM (titrated, usually from 57.4 µM), for the others: at the highest dose activity, negative = inhibition, usual class: inhibitors; actives 2.1% (n = 270,000); AID 1460; note: potency is the fitted concentration of half-maximal effect; nearly all actives have a fitted effect of over 55% in size
Target sequence (P10636 561-689 P618L limits assumed): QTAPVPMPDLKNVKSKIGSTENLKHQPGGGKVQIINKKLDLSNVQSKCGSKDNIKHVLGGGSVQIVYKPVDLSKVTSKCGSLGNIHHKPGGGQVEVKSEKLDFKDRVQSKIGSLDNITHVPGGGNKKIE
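Fibril formation assay: tau K18 P301L at 15 uM with trace Alexa 594 label, heparin inducer 20 uM, pH 7 sodium acetate buffer, 37 C for 6 hr; endpoint ThT signal.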
Sfp inh: inhibitors of Bacillus subtilis Sfp phosphopantetheinyl transferase | Potency, µM, without a hit: largest response in the series, negative = inhibition, hits mostly inhibitors | Biochemical Sfp PPTase activity, qHTS | actives 3.5% (n = 310,000) | Q9F4F7;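 note: the enzyme is Sfp with the accession as filed and its product quenches rhodamine fluorescence; potency is the fitted concentration of half-maximal effect; 0% = enzyme reaction without inhibitor and -100% = no enzyme wells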
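Fluorescence-quenching assay: 15 nM Sfp-PPTase preincubated 15 min at room temperature with compound, then 5 uM rhodamine-CoA and 12.5 uM BHQ-2-labelled YbbR peptide added. Fluorescence (ex 525/em 598 nm) read at start and after 30 min; difference gives rate.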
G9a inh: G9a (human) methyltransferase inhibition; Q96KQ7; G9a H3K9 monomethylation, AlphaScreen, 2 h; Potency, µM (doses to about 102 µM), inactives show at the highest dose activity, negative = inhibition, usual class: inhibitors; actives 8.8% (n = 350,000); note: potency is the fitted concentration of half-maximal effect; nearly all actives have a fitted effect of over 75% in size
Target sequence (Q96KQ7 913-1193 limits assumed): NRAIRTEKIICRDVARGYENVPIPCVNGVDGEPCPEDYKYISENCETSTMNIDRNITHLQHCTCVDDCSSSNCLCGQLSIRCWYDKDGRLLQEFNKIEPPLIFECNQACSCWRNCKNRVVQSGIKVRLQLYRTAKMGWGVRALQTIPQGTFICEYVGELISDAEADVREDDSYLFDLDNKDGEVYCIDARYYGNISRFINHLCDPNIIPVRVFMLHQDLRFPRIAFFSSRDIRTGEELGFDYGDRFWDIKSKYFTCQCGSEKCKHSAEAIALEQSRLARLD
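Signal arises when biotinylated H3K9 peptide, once monomethylated, bridges streptavidin donor and antibody-captured acceptor beads. Enzyme at 20 nM was preincubated 15 min with test compounds; peptide 500 nM and SAM 20 uM then reacted for 2 h.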
Coupling enz: counter-screen for Giardia aldolase inhibitors: coupling enzyme system. coupling enzyme system counterscreen, AmpLite Red fluorescence. activity change, negative = inhibition, % at 58.2 µM, hits read low. AID 2472. actives 0.67% (n = 290,000); in the data active = activity change below about -30%
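Compounds tested against the coupling enzymes alone at 57.5 uM final; readout was AmpLite Red fluorescence (525/598 nm) after 20 min at RT.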
Tau FP inhib: inhibitors of human tau fibril formation; AID 1468; K18 P301L tau heparin fibrillization, Alexa594 FP, 6 h; actives 0.39% (n = 280,000); P10636; Potency, µM (doses to about 57.7 µM), inactives show at the highest dose activity, negative = inhibition, most hits filed as inhibitors; note: potency is the fitted concentration of half-maximal effect; nearly all actives have a fitted effect of over 55% in size
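Heparin (20 uM) drove fibril formation of recombinant tau K18 P301L, 15 uM unlabeled with 0.24 uM Alexa 594 label, for 6 hr at 37 C in 100 mM sodium acetate pH 7. Fluorescence polarization (555/632 nm) read 1 hr after 30 uM ThT.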
Starred values were filed as active, the others as inactive; ! = a repeat was not active; [ ] = dose if it differs, or a comment. Unless noted, calls come from the whole dose curve; as a rule, active = well fitted curve in the direction sought with a large enough effect; inconclusive = small, poorly fitted or top-dose-only effect, or another doubt; inactive = no such curve, though single readings can be large; an effect the other way counts as inactive or inconclusive. Unless noted, % is set by controls: 0 for no effect and ±100 for the full control effect.

For COc1ccc(C(=O)N2CCC(c3nc(-c4ccc(S(=O)(=O)N5CCCC5)cc4)no3)CC2)cc1 the results were Tau fluor cs -9%, Tau fibril ThT -8%, G9a inh -2%[59 µM] and Tau FP inhib 2%.
Screening CCOc1ccc(NCC(=O)N/N=C/C=C/c2ccccc2)cc1 returned Tau fluor cs inconclusive, Tau fibril ThT 11µM*, Sfp inh 6%, G9a inh 11µM*, Coupling enz -2 and Tau FP inhib 5%.
For CCC(C(=O)Nc1ccc2[nH]ncc2c1)c1ccccc1 (centres undefined) the results were Sfp inh 12%, G9a inh -19% and Coupling enz 2.
Screening Cc1cc(C)c2c(=O)n(CC(=O)NCCCN3CCOCC3)sc2n1 returned Tau fluor cs -21%, Tau fibril ThT 10µM*, Sfp inh 1.3µM*, G9a inh 1.3µM*, Coupling enz 3 and Tau FP inhib 16µM*.
CC(C)(C)OC(=O)N1CCC(c2c(C(=O)NCc3ccc4c(c3)OCO4)cnn2-c2ccccc2Cl)CC1 was read as Tau fluor cs -19%, Tau fibril ThT -13%, G9a inh -40%[59 µM] and Tau FP inhib 6%.
`CCOC(=O)c1sc2ncc([N+](=O)[O-])cc2c1N` gave Tau fluor cs -19%, Tau fibril ThT 7.9µM*, Sfp inh 16%, G9a inh inconclusive, Coupling enz -4 and Tau FP inhib 8%.
`Cc1ccc(Cc2c[nH]c(=S)s2)cc1` gave Tau fluor cs -16%, Tau fibril ThT -9%, Sfp inh inconclusive, G9a inh 7.1µM*, Coupling enz 4 and Tau FP inhib 0%.
`Cc1ccccc1NC(=O)C1CCN(C(=O)N2CCOc3ccccc32)CC1` gave Sfp inh 7%, G9a inh 2% and Coupling enz 3.
CCOc1ccc2[nH]c(=O)c(C(c3nnnn3CC3CCCO3)N3CCc4ccccc4C3)cc2c1 (centres undefined) was read as Tau fluor cs -5%, Tau fibril ThT -8%, Sfp inh 3%, G9a inh inconclusive, Coupling enz -30* and Tau FP inhib -4%.
For COCCNC(=O)CCC1CCN(Cc2cccc(-c3ccc(C)o3)c2)CC1 the results were Sfp inh -8%, G9a inh 22µM* and Coupling enz 0.
Clc1ccccc1-c1nccc(NCc2ccccc2)n1 was read as Sfp inh 12%, G9a inh 14%[0.501 µM] and Coupling enz 1.
`Fc1ccc(N/N=C/c2ccncc2)c(F)c1` gave Tau fluor cs -22%, Tau fibril ThT inconclusive, Sfp inh -2%, G9a inh inconclusive, Coupling enz 3 and Tau FP inhib -5%.
`Cn1c(SCc2ccc(F)cc2Cl)nc2ccccc2c1=O` gave G9a inh -29%[12.7 µM].
For CCC(=O)N1c2ccc(S(=O)(=O)CCC(=O)Nc3ccc(Br)c(C)c3)cc2CC1C (centres undefined) the results were Tau fluor cs -29%, Tau fibril ThT -11%, G9a inh 14µM* and Tau FP inhib -12%.
CC(=O)N(Cc1cccnc1)c1nc2c(C)cccc2s1 was read as Tau fluor cs -16%, Tau fibril ThT -11%, G9a inh 7%[59 µM] and Tau FP inhib -12%.
`Cc1nn(C(C)C(=O)Nc2cccc(F)c2)c(=O)c2c1sc1ccccc12` (centres undefined) gave Tau fluor cs -22%, Tau fibril ThT inconclusive, G9a inh -26%[59 µM] and Tau FP inhib 1%.
`Cc1ccccc1OC(=O)CSc1nnc(-c2ccc(F)cc2)o1` gave Tau fluor cs 0%, Tau fibril ThT 3%, G9a inh -36%[59 µM] and Tau FP inhib -8%.
For COc1ccc(-n2c(Cc3cccn3C)nnc2SCC(=O)Nc2ccccc2C)cc1 the results were Tau fluor cs 2%, Tau fibril ThT -3%, Sfp inh -8%, G9a inh inconclusive, Coupling enz 1 and Tau FP inhib 7%.
For CC1(OC(=O)C2CCCC2)C(=O)C=C2C=C(c3ccsc3)N(C3CC3)C=C2C1=O (centres undefined) the results were Tau fluor cs -10%[11.6 µM], Tau fibril ThT inconclusive, Sfp inh -5%, G9a inh 30%[12.7 µM], Coupling enz -30*! and Tau FP inhib 2%[11.6 µM].
Screening CN(C1CCS(=O)(=O)C1)S(=O)(=O)c1ccccc1 (centres undefined) returned Tau fluor cs 3%, Tau fibril ThT 3%, Sfp inh 11µM*, Coupling enz -7 and Tau FP inhib 7%.
`Cc1ccc(Nc2c(-c3ccc(N4CCOCC4)cc3)nc3c(C)cccn23)cc1` gave Tau fluor cs inconclusive, Tau fibril ThT inconclusive, G9a inh inconclusive and Tau FP inhib 9%.
`CCC1CCC(c2nnc(-c3ccc([N+](=O)[O-])cc3)o2)CC1` (centres undefined) gave Tau fluor cs -23%, Tau fibril ThT inconclusive, Sfp inh -2%, G9a inh 10µM*, Coupling enz 2 and Tau FP inhib 6%.
`Cc1ccc(/C([O-])=C(/C(=S)Nc2ccc(SC(F)F)cc2)[n+]2ccccc2)cc1[N+](=O)[O-]` gave Tau fluor cs inconclusive, Tau fibril ThT inconclusive, Sfp inh 13µM*, G9a inh 22µM*, Coupling enz -31* and Tau FP inhib -5%.
Screening Cc1ccccc1CNC(=O)c1ccccc1SCC(=O)NCc1ccco1 returned G9a inh 13µM*.
`CC(=O)c1ccc(N2CCN(S(=O)(=O)c3ccc(-c4cc(C(F)(F)F)on4)s3)CC2)cc1` gave Tau fluor cs 3%, Tau fibril ThT 6%, G9a inh 6%[59 µM] and Tau FP inhib -3%.
For COc1ccc(/C=C2\SC(=O)N(CCNC(=O)Cc3coc4cc(C)ccc34)C2=O)cc1OC the results were Tau fluor cs -25%, Tau fibril ThT 13µM*, Sfp inh -23%, G9a inh 10µM*, Coupling enz 8 and Tau FP inhib inconclusive.
`CC(C)(CNC(=S)NCCc1ccccc1)CNC(=S)NCCc1ccccc1` gave Tau fluor cs inconclusive, Tau fibril ThT 6%, Sfp inh -17%, G9a inh 10µM*, Coupling enz 6 and Tau FP inhib inconclusive.
COc1ccc(OC)c(NC(=O)c2c(NCc3ccc(C)o3)sc3c2CCCCC3)c1 was read as Tau fluor cs inconclusive, Tau fibril ThT 25µM*, G9a inh 1.6µM* and Tau FP inhib inconclusive.

Source: PubChem (National Center for Advancing Translational Sciences (NCATS))
